# Tg IFNy HTS – T. gondii growth inhibition with IFN-gamma, primary screen, cell-based | Toxoplasma gondii growth in IFN-gamma-treated host cells; stronger effect = lower value | activity change, negative = inhibition, % (no concentration beside the values) | hit rate 3.8% among 69,000 | AID 1259416, 2018; in the data active = activity change below about -70%, passing the limit was not always enough;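 also: host cells are HeLa cells infected with Toxoplasma gondii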
# * marks the source's active call; other numbers are inactive results; i = inactive; ! = repeats disagree. Only a selection was taken, and hits are over-represented in it overall.
SMILES,Tg IFNy HTS
Cc1ccc(C2=NC3(CCN(Cc4cc(C)ccc4C)CC3)NC2=O)cc1,-16
CS(=O)(=O)N1CCC(c2ccc(C(=O)Nc3cccc(-n4cccn4)c3)cn2)CC1,5
Nc1ccccc1Nc1nc2ccccc2[nH]1,-17
Cn1ccn2ncc(C(=O)N3CCCC(C(=O)NCCCO)C3)c12 (centres undefined),-14
Cc1ccc(-c2coc(-c3ccc(NC(=O)NCc4ccco4)cc3)n2)c(C)c1,-35
C[C@H](CO)N1C[C@H](C)[C@H](CN(C)Cc2ccc(Cl)c(Cl)c2)Oc2ccc(NC(=O)C3CCCCC3)cc2CC1=O,-52
COc1ccc(C(C)NC(=O)c2c3c(nn2C)CCCC3)cc1F (centres undefined),-77*
CCOc1ccc(-c2nc3c(s2)CN(C(=O)Nc2ccc(C)cc2)CC3)cc1,-66
CSc1ccc(C2c3[nH]c4ccccc4c3CCN2C(=O)CCc2ccccc2)cc1 (centres undefined),-61
Cc1nc(-c2cn(C(C)C)c3ncccc23)sc1C(=O)N1CCCCC1C (centres undefined),-106*
O=C(CN1CCC(c2ccccc2)CC1)Nc1cnn(Cc2cccc(F)c2)c1,-14
Cc1nc(C(C)C)ncc1C(=O)N1CCC(O)(CN(C)C)C1 (centres undefined),3
COc1cccc(-n2c(=O)c(C(=O)Nc3ccc(F)c(Cl)c3)c(O)c3cccnc32)c1,85
CCOc1ccccc1-c1ccccc1NC(=O)c1ccc(-n2nc(C)cc2C)cc1,-101*
CSCc1noc(-c2cn(CCc3ccccc3)nn2)n1,-12
Cc1ccc2nc(CN(C)C(=O)C3CC(C(C)C)=NO3)[nH]c2c1 (centres undefined),1
Cc1cccc(N2C(=O)CC(Sc3nnc(C)s3)C2=O)c1 (centres undefined),-5
O=S(=O)(NCC1CCN(Cc2ccccn2)C1)c1cccc(F)c1 (centres undefined),0
CCCC(=O)N1CCC(N2CCC3(CCOCC3)CC2)CC1,5
CCC(C(=O)NCc1csc(C)n1)N1Cc2ccccc2C1=O (centres undefined),0
O=C(c1ccc2c(c1)OCO2)N1Cc2cnn(CCO)c2C1,4
O=C(NCc1ccc2c(c1)OCO2)c1c(O)c2cccnc2n(-c2ccc(F)cc2)c1=O,181
Cc1cc(C)c2c(=O)n(Cc3nc(-c4ccccc4)oc3C)c(=O)n(C)c2n1,-51
O=C(O/N=C1/CCCc2occc21)c1ccccc1,10
CCOCC(=O)N1CCc2cc(-c3csc(C4CC4)n3)ccc21,63
SMILES,Tg IFNy HTS
CCS(=O)(=O)N1CCC[C@]2(C[C@@H](OCc3ccncc3)CO2)C1,6
CCOCc1ncn2c1CN(S(=O)(=O)c1cccs1)CCC2,-3
O=S(=O)(c1ccc(Cl)cc1)N1CCc2nc(-c3ccccc3)sc2C1,19
CC1CCN(C(=O)c2cc3ccccc3s2)CC1,19
O=C(Nc1ccc(Br)cc1)C1CC(c2c(F)cccc2Cl)=NO1 (centres undefined),0
COCCN1CCC2(CC1)CC(OCC1CC1)c1ccc(F)cc12 (centres undefined),3
CCC12CC3CC(O)(C1)CC(C(=O)NCCC(=O)Nc1nccs1)(C3)C2 (centres undefined),-14
Cn1cc(S(=O)(=O)Nc2ccccc2N2CCOCC2)c(C(F)(F)F)n1,-24
CN(C)CCN(Cc1cccnc1)Cc1cncn1Cc1ccccc1,14
COc1ccc(-c2nc3c(s2)CN(C(=O)Nc2ccccc2OC)CC3)cc1,7
CCN(Cc1c(F)cccc1Cl)C(=O)c1cnn2ccn(C)c12,2
Cn1cc(C2=C(c3cn(CCCSC(=N)N)c4ccccc34)C(=O)NC2=O)c2ccccc21,-77*
O=C(NCCc1ccco1)C1CCCN(C2CCN(Cc3ccncc3)CC2)C1 (centres undefined),-2
COc1cccc(S(=O)(=O)N2C[C@@H]3N[C@H](C2)C3c2ccc(-c3ccccc3F)cc2)c1 (some centres undefined),-31
OCCN(Cc1cccnc1)Cc1cccn1-c1ccc(F)cc1F,-25
COc1ccc(CCN2C(=O)CSC2c2ccc(OC)c(OC)c2)cc1OC (centres undefined),-29
CCOc1ccc(-c2cc3c(=O)n(Cc4nc(-c5cc(Br)ccc5OC)oc4C)ccn3n2)cc1,61
CCN(C)c1ncnc2c1CCN(C(=O)Cc1ccccn1)CC2,-5
C=CCn1c(=S)sc2c(N3CCN(c4ccccc4)CC3)ncnc21,-20
CC1CCN(S(=O)(=O)c2ccc3c(ccc(=O)n3CC(=O)Nc3cccc(F)c3)c2)CC1,-81*
C=CCN1C[C@H]2CN(CC3CCOCC3)CCC[C@@]2(C(=O)OCC)C1,2
Cc1cc(C(=O)Nc2ccc(-c3nc(Cn4cccn4)c(C)o3)cc2)no1,-93*
CC(C)CCCC1CN(S(=O)(=O)N2CCCCC2)CCO1 (centres undefined),-2
O=C(Nc1cnn(Cc2cccc(F)c2)c1)C1OCCc2ccccc21 (centres undefined),-97*
c1ccc(COC2CCCN(Cc3ccncc3)C2)nc1 (centres undefined),6
SMILES,Tg IFNy HTS
Cc1ccc(-c2nc(CN3CCN(C(=O)NC4CCCCC4)CC3)c(C)o2)cc1,-2
CC(C)(C)c1ccc(/C=C/C(=O)Nc2ccc3c(c2)OCCO3)cc1,-73*
COc1ccc(-c2ccccc2[C@@H]2[C@@H](C#N)N(C(=O)NC(C)C)[C@H]2CO)cc1,24
Cc1cccc(C)c1-n1nnnc1-c1cnccc1C(F)(F)F,26
Cc1cc(C)c(S(=O)(=O)N2CCC3(CC2)NCCN=C3NCc2ccc3c(c2)OCO3)cc1C,-42
Fc1ccc(C2Oc3ccc(Cl)cc3C3=C2C(c2ccccc2)n2ncnc2N3)cc1 (centres undefined),-23
Cc1cc2c(cc1O)NC(=O)CC2c1nccs1 (centres undefined),-29
C[C@@H]1CN([C@H](C)CO)C(=O)CCCn2nncc2CO[C@@H]1CN(C)Cc1cccc2c1OCCCO2,-58
CC(C)Oc1ccc(CNC(=O)c2nc(Nc3ccc(F)cc3)c3ccccc3n2)cc1,14
O=C1CCCc2c1c1ccccc1n2Cc1ccccc1,-47
COc1ccc(C2NCCc3c2[nH]c2ccccc32)cc1CN1CCN(c2ccc([N+](=O)[O-])cc2)CC1 (centres undefined),-117*
O=C(c1ccc(NCC2CCOC2)nc1)N1CCC(CCc2ccccc2)CC1 (centres undefined),-22
COCC1CN(C(=O)c2cc(C)no2)Cc2cncn2C1 (centres undefined),-56
O=C(Nc1ccncc1)c1cc([N+](=O)[O-])ccc1Cl,-82*
Clc1cccc(Nc2nnc(-c3ccccc3)c3ccccc23)c1,2
COc1ccc2c3c(n(C)c2c1)[C@@H](CO)N(C(=O)CN(C)C)CC31CN(Cc2nccs2)C1,-109*
O=C(c1ccc2c(c1)OCO2)N1CC[C@@H]2[C@H](CO)Nc3ccc(C#Cc4ccccc4)cc3[C@@H]21,-36
CNC(=O)c1nn(C)c2c1C(C)(C)Cc1cnc(Nc3ccc(N4CCN(C)CC4)cc3)nc1-2,-58
Cc1cccc(OCC(=O)NCCc2csc(-c3cccc(F)c3)n2)c1,26
C[C@@H]1CN([C@H](C)CO)C(=O)c2cc(NS(=O)(=O)c3ccc(Cl)cc3)ccc2O[C@@H](C)CCCCO[C@@H]1CN(C)Cc1ccncc1,-112*
CC[C@@H](C(=O)O)[C@@H]1O[C@@H]([C@@H](C)[C@H](O)[C@H](C)C(=O)[C@H](CC)[C@H]2O[C@]3(C=C[C@@H](O)[C@]4(CC[C@@](C)(C5CC[C@](O)(CC)[C@H](C)O5)O4)O3)[C@H](C)C[C@@H]2C)[C@@H](C)C[C@H]1C (some centres undefined),-81*
O=S(=O)(c1ccccc1F)N1CCC2(CC1)Nc1ccccc1-n1cccc12,-8
COc1ccc(-c2nc(NCc3cccnc3)c3ccccc3n2)cc1,-42
Cc1c(CN(C)Cc2cnc(-c3cccc4ccccc34)nc2)cnn1C,35
CC[C@@]1(O)C(=O)OCc2c1cc1n(c2=O)Cc2cc3c(CN(C)C)c(O)ccc3nc2-1,-78*
Cc1oc(-c2ccccc2)nc1Cc1noc(-c2cccnc2)n1,-87*
CCOc1ccccc1C(=O)NCCc1csc(-c2ccc(Cl)cc2)n1,-80*
Clc1ccc(C2C=C(c3ccccc3)Nc3ncnn32)cc1 (centres undefined),-85*
COc1cc(C(=O)Nc2ccc(-c3nc(-c4cc(C)ccc4C)co3)cc2)cc(OC)c1OC,-32
Cc1cc(=O)oc2cc(CN3C[C@H](O)[C@@H](N4CCN(C)CC4)C3)ccc12,8

# From PubChem
